Lassa entry inh – Lassa virus entry inhibition; Lassa virus pseudotype entry inhibition, cell reporter; Potency, µM (top dose mostly 37.9 µM), without a hit: at the highest dose activity change, negative = inhibition, hits mostly inhibitors; 300,000 compounds, 1.2% hits; AID 540256; calls by dose curve; tested in HEK293 cells; note: potency is the fitted concentration of half-maximal effect; nearly all actives have a fitted effect of over 50% in size
Vaccinia Venus – inhibitors of vaccinia virus (Venus reporter). Vaccinia virus Venus reporter expression, fluorescence. Potency, µM (doses to about 36.5 µM), for inactives: at the highest dose activity change, negative = inhibition, actives largely listed as inhibitors. 330,000 compounds, 0.46% hits. AID 720580; calls by dose curve; tested in A549 cells; note: potency is the fitted concentration of half-maximal effect; nearly all actives have a fitted effect of over 30% in size
HCV inh – HCV inhibition. Huh7.5.1 HCVcc-Cre infection, luciferase reporter, 44 h. Potency, µM (doses to about 41.8 µM), for inactives: top-dose activity change, negative = inhibition, hits mostly inhibitors. 340,000 compounds, 3.4% hits. AID 651820; active = well fitted inhibition curve with a large enough effect; inconclusive = small, poorly fitted or top-dose-only effect, or another doubt; inactive = no such curve, though single readings can be large or run the other way; note: potency is the fitted concentration of half-maximal effect
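Whole-lifecycle infectious HCVcc-Cre system; cells 1,000/well, compound then virus (~0.5 moi) added 4 h after plating, 44 h culture. Luciferase read 15 sec following 15 min substrate incubation, room temp.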
HCMV antiviral – inhibitors of human cytomegalovirus | 410,000 compounds, 4.5% hits | HFF cells, HCMV-luciferase reporter, 72 h; active compounds read low | AID 1259415 | activity change, negative = inhibition, % at 57.5 µM; in the data active = activity change below about -60%; inconclusive = no clear call, values can overlap the other calls; inactive = above about -39%
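Luciferase read-out from HCMV-luciferase-infected HFFs (MOI 1 PFU/cell) 72 h post infection at 37C; compounds added after 16 h cell attachment; activity normalized between buffer-only basal and Salinomycin (10uM) inhibitor controls.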
Marburg entry inh – inhibitors of Marburg virus binding or cell entry; Marburg virus pseudotyped entry inhibition, cell reporter; Potency, µM (highest dose often 37.8 µM), inactives show top-dose activity change, negative = inhibition, most hits filed as inhibitors; 300,000 compounds, 1.8% hits; calls by dose curve; tested in HEK293 cells; note: potency is the fitted concentration of half-maximal effect
Vaccinia mCherry – inhibitors of vaccinia virus infection (mCherry reporter signal). Vaccinia virus mCherry reporter infection, fluorescence. Potency, µM (titrated, usually from 36.5 µM), inactives show top-dose activity change, negative = inhibition, hits mostly inhibitors. 310,000 compounds, 0.63% hits. AID 720579; calls by dose curve; tested in A549 cells; note: potency is the fitted concentration of half-maximal effect; nearly all actives have a fitted effect of over 35% in size
Starred values were filed as active, the others as inactive; i = inactive; ? = inconclusive; . = no result given; + = active, no number; [ ] = another dose, or the depositor's remark. An excerpt weighted towards active compounds, which were near 7.8% of everything screened. % is set by controls: 0 for no effect and ±100 for the full control effect.

SMILES	Lassa entry inh	Vaccinia Venus	HCV inh	HCMV antiviral	Marburg entry inh	Vaccinia mCherry
CC(C)(C)c1ccc(C(=O)Nc2cccnc2)cc1	.	.	3%	4	.	.
COc1ccc(-c2cc(C(=O)Oc3ccccc3)c3cc(C)ccc3n2)cc1	2%[46.1 µM]	-20%	.	53	.	-17%
Cc1oc(-c2ccccc2NC(=O)c2cccnc2)nc1CNC(=O)C1CCCCCN1C (stereo unspecified)	.	-12%	.	.	.	i
CCCCCCCCCC(=O)NC(CN1CCOCC1)[C@H](O)c1ccccc1 (stereo partly specified)	?	.	.	.	16µM*	.
COc1ccc(NC(=O)CSc2ccc(NC(C)=O)cc2)cc1S(=O)(=O)N1CCOCC1	?	-1%	0%	-8	19%[46.1 µM]	i
CCC[C@@H](CN[C@@H](CNC)[C@H](C)CC)NCC1CCC(C(C)(C)C)CC1 (stereo partly specified)	.	13µM*	7.9µM*	-99*	.	?
CC(O)(C#CCN1CCCCCC1)c1ccccc1 (stereo unspecified)	3%	-2%	-16%	-102*	-1%[46.1 µM]	3%
O=C(NCc1ccccc1F)c1cccc(NC(=O)N2CCSc3ncccc32)c1	1%[46.1 µM]	-1%	.	+	.	-6%
NC(c1ccccc1)c1csc(NC(=O)Nc2cccc(Cl)c2)n1 (stereo unspecified)	.	10µM*	.	22	.	i
Cc1nc(SCC(=O)N(C)Cc2ccco2)c2c(C)c(C)sc2n1	?	.	?	?	7.3µM*	.
Nc1ccc(C(=O)n2c3ccccc3c3ccccc32)cc1	?	?	?	-79*	4µM*	.
CC(Oc1ccc(F)cc1)C(=O)Nc1nc(-c2ccc(F)cc2)ns1 (stereo unspecified)	2%[46.1 µM]	-19%	.	-94*	8%[46.1 µM]	-6%
CCC1C/C(=C\c2cccnc2)C(=O)/C(=C/c2cccnc2)C1 (stereo unspecified)	4.5µM*	?	?	-98*	5.8µM*	?
CC(C)c1ccc(NC(=O)C2CCN(S(=O)(=O)c3ccc4c(c3)NC(=O)CO4)CC2)cc1	.	.	?	-68*	.	.
O=C(NCc1cccc(F)c1)c1cccc(NC(=O)c2nsc3ccccc23)c1	?	-7%	.	69	.	-12%
COc1ccc(-c2nc3sc(CCNC(=O)C(=O)Nc4cccc(NC(C)=O)c4)c(C)n3n2)cc1	-2%[46.1 µM]	?	.	-32	.	-19%
Cc1cccc(NC(=O)CSc2nc3ccccc3nc2N2CCC(C)CC2)c1	?	10%	.	-88*	1.1µM*	?
Cc1cccn2c(=O)c(/C=C(\C#N)C(=O)NC3CCS(=O)(=O)C3)c(Oc3ccc(F)cc3)nc12 (stereo unspecified)	-1%[46.1 µM]	-10%	-1%	15	?	-6%
Cc1ccc2[nH]cc(/C=C/c3cc[n+](C)cc3)c2c1	?	51%	?	-100*	5µM*	?
O=C(C[C@@H](c1ccco1)S(=O)(=O)c1ccccc1)c1ccc(F)cc1	.	.	.	.	4%	.
CC(C)(C)c1ccc(Cn2cnc(-c3ccc([N+](=O)[O-])cc3)c2)cc1	8.9µM*	-26%	?	56	?	-6%
C=CCCC[C@@H]1OC(=O)CNC(=O)C([C@@H](C)CC)NC(=O)[C@@H]2CCCN2C(=O)C([C@@H](C)CC)OC(=O)[C@H](Cc2ccccc2)N(C)C(=O)[C@H](C(C)C)NC(=O)C1(C)C (stereo partly specified)	.	?	.	-73*	.	?
COc1ccc(C#Cc2c(C=O)n(C)c3ccccc23)cc1	.	?	10µM*	-10	.	?
O=C(NC1CCCN(Cc2ccc(Cl)cc2)C1)c1cccc(N2CCCC2=O)c1 (stereo unspecified)	-5%	-20%	-31%	-6	-18%	-7%
CCC(c1nnnn1C(C)(C)C)N1CCN(c2cc(Cl)ccc2C)CC1 (stereo unspecified)	13µM*	-29%	-18%	-15	10µM*	.
SMILES	Lassa entry inh	Vaccinia Venus	HCV inh	HCMV antiviral	Marburg entry inh	Vaccinia mCherry
O=C(CCn1cncn1)NCC1Cc2cc(-c3ccsc3)cc(Cl)c2O1 (stereo unspecified)	.	-13%	.	.	.	-3%
N#Cc1c(N(CCO)CCO)nc(N)c2c(N)nc3c(c12)CC(=O)N3CC1CCCO1 (stereo unspecified)	.	.	19%	-23	.	.
Cn1c(=O)n(C)c2cc(NC(=O)CCl)ccc21	18µM*	.	?	-104*	?	.
COc1ccc(/C=C/c2cnccn2)cc1OC	.	-13%	.	.	.	22%
COC1CCC(OC2CC(C3(C)CCC4(CC(O)C(C)C(C(C)/C=C(\C)C(=O)C(C)CC(C)C(=O)O)O4)O3)OC3(OC(C4OC(O)(CO)C(C)CC4C)CC3C)C2C)OC1C (stereo unspecified)	0.32µM*	7.9µM*	0.32µM*	-98*	?	6.3µM*
N#Cc1c(N)nc2c3c(sc(=N)c2c1N)NC(=O)CC3c1ccccc1 (stereo unspecified)	4%	-21%	-13%	11	?	-20%
CCN1CCN(C(=O)c2cn(CCOC)c(=O)c3c2c2ccccc2n3C)CC1	19%	.	20%	10	5%	.
O=C1CCC[C@H]2[C@@H](Cc3ccccc3)[C@@H](NS(=O)(=O)c3ccc(Br)cc3)CC[C@]23CCCN13	.	.	.	-17	.	.
CC(C)/C=C(/C(=O)c1ccc(Cl)cc1Cl)n1cncn1	.	-22%	-10%	-10	.	i
NC(=O)COc1ccc(-c2noc(COc3ccc(Cl)cc3)n2)cc1	-13%[46.1 µM]	3%	.	17	-1%[46.1 µM]	-3%
Cc1c2cnn(CC(=O)NC(C)C)c(=O)c2c(C)n1Cc1cccc(Cl)c1	7%[46.1 µM]	-10%	.	-2	-12%[46.1 µM]	5%
CCCCCn1ccc(=O)c2c(C(F)(F)F)nccc21	?	.	11µM*	-66*	?	.
Cc1cc2ncn(/N=C/c3ccc([N+](=O)[O-])s3)c2cc1C	-6%	?	11µM*	-5	?	?
CCOc1ccc(S(=O)(=O)/N=C(/Nc2ccc(S(N)(=O)=O)cc2)c2ccccc2)cc1	.	.	-14%	-103*	.	.
COCCNC(=O)CN1C(=O)c2cccnc2Oc2ccc(Cl)cc21	2%[46.1 µM]	11%	.	+	.	13%
O=S(=O)(c1ccccc1)c1nnn2c1nc(NC1CCN(Cc3ccccc3)CC1)c1cc(Cl)ccc12	.	.	?	-16	.	.
O=C(NCc1cccnc1)/C(=C\c1ccc(-c2ccc(Cl)c(Cl)c2)o1)S(=O)(=O)c1ccccc1	?	11µM*	11µM*	-102*	?	?
C[C@H](N)C(=O)NC[C@H]1O[C@@H](n2cnc3c(N)ncnc32)[C@H](O)[C@@H]1O	.	2%	0%	-75*	.	-13%
CC(C)(C)OC(=O)N(CCc1ccccc1)Cc1ccc(OCc2cccc(NC(=O)C3CC3)c2)cc1	.	-26%	13µM*	?	.	i
NC(=S)N=Nc1c(O)n(CC(=O)Nc2ccccc2)c2ccccc12	.	.	5%	-12	.	.
CCOC(=O)c1c(C)[nH]c(C(=O)OCC(=O)NCc2ccc(OC)c(OC)c2)c1C	-26%	-27%	10µM*	-17	-37%	-12%
CCOc1ccc(NC(=O)c2c(NC(=O)c3ccncc3)sc3c2CCC(C(C)(C)C)C3)cc1 (stereo unspecified)	0%[46.1 µM]	-3%	.	13	1%[46.1 µM]	-25%
Cc1ccc(CN2CCN(C3CCN(C(=O)c4ccccc4)CC3)C(=O)C2=O)cc1	26%[46.1 µM]	-21%	.	?	.	-29%
